# About 83,000 compounds went through this panel and 20% of them were active in at least one assay; those are over-represented in the sample as a whole.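 The test compound was applied at a single concentration to cells in 96-well plates for 48 hours, and percent growth was recorded.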 Activity calls are given as the source filed them.
# System: OVCAR-5 ovarian
# Test: NCI-60 one-dose screen, 48 h (100 = growth as untreated, 0 = no growth, -100 = all killed)
# Conditions: 10 µM unless noted
# Experimental: Growth inhibition of the OVCAR-5 human tumor cell line is measured as a screen for anti-cancer activity. Cells are grown in 96 well plates and exposed to the test compound for 48 hours. Compounds are tested at a single concentration, which is 10^-5 M for most compounds. The reported endpoint is percent growth (GI% or GIPRCNT), where numbers from 0 - 100% represent growth inhibition, and numbers from -100% - 0 represent cell death. For example, a value of 40 represents 60% growth inhibition. A value of 0 means no net growth occurred over the course of the experiment. A value of -40 indicates 40% of cells at the beginning of the experiment died by the end of the experiment. A value of -100 means all cells are dead at the end of the experiment.
# NCI-60 Human Tumor Cell Lines Screen was performed using the standard one-dose NCI protocol, which is described in more detail at https://dtp.cancer.gov/discovery_development/nci-60/default.htm.
# Compounds with GIPRCNT values below 10 were considered active. Activity score was based on GIPRCNT using the following formula: […]
# Score is 0 for GIPRCNT values of 100 or above, 50 for GIPRCNT values of 0, and 100 for GIPRCNT values of -100.
row,SMILES,growth
1,COc1cccc2c(=O)c3c(sc12)c(NCCCN)nc1ccccc13,77.9% (inactive)
2,Cc1cc(=O)oc2cc(OC(=O)N3CCN(C)CC3)ccc12,98.7% (inactive)
3,CCc1ccc(Oc2c(-c3ccc(OCc4ccc(Cl)cc4)cc3O)nn(C)c2C(F)(F)F)cc1,13.2% (inactive)
4,Cc1ccc(C(=O)NN2C(=O)CSC2c2ccc(Cl)cc2)cn1 (stereo not given),92.3% (inactive)
5,CN(C)c1ccc2nc3ccc(=[N+](C)C)c([N+](=O)[O-])c-3sc2c1,-7.81% (active)
6,Cc1nn(-c2ccccc2)c(-n2ccnc2)c1/C=N/Nc1nc(-c2ccc(Cl)c(Cl)c2)cs1,71.8% (inactive)
7,CCCCOc1ccc(/C=N/NC(N)=S)cc1,93.1% (inactive)
8,COc1ccc(/C=C2\Oc3cc(OCCN4CCC(Cc5ccccc5)CC4)ccc3C2=O)cc1OC,93.4% (inactive)
9,CCOC(=O)CCN(C(=O)Nc1ccccc1)C1CCCCC1,87.4% (inactive)
10,CCOC(=O)c1[nH]c(C)c(C(=O)OCc2ccccc2C#N)c1C,105% (inactive)
11,N#Cc1ccc(NC(=O)c2sc3nc4c(cc3c2N)C(=O)CCC4)cc1,89.2% (inactive)
12,COc1cccc(OC)c1C(=O)N[C@@H]1C(=O)N2[C@@H]1SC(C)(C)[C@@H]2C(=O)O,110% (inactive)
13,CCN1C(=O)N(CC)C2Nn3c(s/c(=C4\C(=O)N(CCC(C)C)c5ccccc54)c3=O)=NC21 (stereo not given),102% (inactive)
14,COc1ccc(-c2nc(NCCO)[nH]c(=O)c2C#N)cc1,92.8% (inactive)
15,CCc1cccc2c1S/C(=C/c1ccc(OC)cc1)C2=O,76% (inactive)
16,COc1ccc(NC(=O)n2nc(/C=C\c3ccc(O)c(OC)c3)cc2/C=C\c2ccc(O)c(OC)c2)cc1,62.3% (inactive)
17,CC1=C(C)C(=O)C(Nc2cccc(C(=O)OC(C)(C)C)c2)=C(Br)C1=O,99.9% (inactive)
18,N[C@@H](Cc1ccccc1)[C@@H](O)C(=O)NCc1ccc(F)cc1,98.7% (inactive)
19,COc1cccc(-c2nc(-c3ccc(NC(=O)C(C)C)cc3)[nH]c2-c2ccnc(Br)c2)c1,70.2% (inactive)
20,CC(=O)CC(c1cccs1)c1c(-c2ccccc2)[nH]c2ccccc12 (stereo not given),99.8% (inactive)

row,SMILES,growth
1,COC1=C(C)C(=O)c2c(c(CCCl)c3n2CCC3OC(C)=O)C1=O (stereo not given),4.93% (active)
2,COc1ccc(C2CC(c3ccc(Nc4ccnc5cc(Cl)ccc45)cc3)=NN2C=O)cc1 (stereo not given),102% (inactive)
3,COc1nc2ccccc2cc1-c1nc2c(cnn2-c2ccccc2)c(=O)[nH]1,79.5% (inactive)
4,Cc1ccc(C(=O)NCCNc2nccc(-c3c(-c4cccc(F)c4)nc4sccn34)n2)cc1,69.2% (inactive)
5,CCCCCCNC(=O)Oc1ccc(/C(=C(\C)c2ccc(OC)cc2)c2ccc(OCCN3CCCCC3)cc2)cc1,82.6% (inactive)
6,S=c1nc(-c2ccccc2)oc(=NC2CCCCC2)n1C1CCCCC1,86.2% (inactive)
7,O=C1COCCN1c1ccc(NCc2cn(C(=O)c3ccc(Cl)cc3)c3ccccc23)cc1,-25.7% (active)
8,COc1ccc(-c2ncnc3c2ncn3CC#CCCl)cc1,97.7% (inactive)
9,CC(=O)N1N=C(c2ccc(Nc3nc(Nc4ccc(F)cc4)nc(Nc4ccc(Cl)cc4)n3)cc2)CC1c1ccc(Cl)cc1 (stereo not given),95.1% (inactive)
10,NCCCNc1nc2ccccc2c2c(=O)c3cc(OC(F)(F)F)ccc3sc12,76% (inactive)
11,COc1ccc(-c2conc2-c2ccccc2)cc1,27.7% (inactive)
12,COc1cc(/C=C/c2ccccc2)cc(OC)c1,95.6% (inactive)
13,COc1cc(C(=O)c2cc(C)c3[nH]c4ccc(O)cc4c3c2C)cc(OC)c1OC,38.9% (inactive)
14,NC1=NC(c2cccc(Br)c2)c2sc3ccc(Cl)cc3c2N1 (stereo not given),103% (inactive)
15,COc1cc(C(=O)c2cnc(-c3c[nH]c4cccc(C)c34)[nH]2)cc(OC)c1OC,46.5% (inactive)
16,COc1cc(CCCO)c(OC)c(OC)c1OC,103% (inactive)
17,O=C(CSc1nccc(Nc2ccc(S(=O)(=O)Nc3nccs3)cc2)n1)c1ccc(C(F)(F)F)cc1,111% (inactive)
18,CC1Cc2ccccc2N1NC(=O)c1ccc(Cl)c(S(N)(=O)=O)c1 (stereo not given),105% (inactive)
19,CCCCOc1nc2c(C)cccc2cc1-c1cc(-c2ccc(Cl)cc2)nc(-c2ccc(Cl)cc2)c1,96.6% (inactive)
20,CCCCC[C@H](O)C/C=C1/C(=O)C=C[C@@H]1C/C=C\CCCC(=O)OC,129% (inactive)

# From PubChem BioAssay (NCI)
